# Where “and” joins values, the source holds several entries; their conditions need not be identical. Identical values can stand only once. Inconclusive results are not listed. Calls of active or inactive are those of the source. Unless noted, no rule for the calls is given here.
# Columns and labels:
# [1] = circadian clock period modulators, cell-based, LOPAC library, luminescence reporter (AID 2774); settings: circadian reporter cells, at 7 µM, actives lie on both sides;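 also: values are relative to mean of DMSO wells on each plate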
# [2] = growth inhibition of DIPG glioma cells, dose response, cell-based, SU-DIPG-XIII, MIPE5.0, CellTiter-Glo, qHTS (AID 1347064; cut-off not given, nearly all actives have AC50 up to about 23 µM;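 as to AC50: cells exposed to compound for 48 hours before the viability read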); settings: SU-DIPG-XIII viability, CellTiter-Glo ATP luminescence
# [3] = test system: Neuropilin-2 / VEGF-C interaction (human); assay: inhibitors of NRP2–VEGF-C binding, biochemical, microplate binding format, z-score (AID 743281); settings: microplate NRP2/VEGF-C binding assay; stronger effect = lower value
# [4] = CRL2098 osteosarcoma cell growth inhibition, synergistic combos for chromothripsis tumors, BGB or cisplatin IC20 combos (AID 1671454; in the data active = inhibition above about 80%;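 also: cells exposed for 96 h before readout; 0% = vehicle DMSO and 100% = killing by high DMSO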); settings: CRL2098 osteosarcoma cells, drug combinations, stronger effect = higher value
# [5] = HD-MB03 medulloblastoma cell growth inhibition, synergistic combos for chromothripsis tumors, BGB or cisplatin IC20 combos (AID 1671455; in the data active = inhibition above about 83%;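 also: 0% = vehicle DMSO and 100% = high DMSO as cytotoxic control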); settings: HD-MB03 medulloblastoma cells, stronger effect = higher value
# [6] = UWB1.289 ovarian carcinoma cell growth inhibition, synergistic combos for chromothripsis tumors, BGB or cisplatin combos (AID 1671456; in the data active = inhibition above about 80%;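 also: cells exposed to compound for four days; 0% = vehicle DMSO and 100% = killing by high DMSO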); settings: UWB1.289 ovarian carcinoma cells, stronger effect = higher value
# [7] = LFS_MB_2R medulloblastoma cell growth inhibition, synergistic combos for chromothripsis tumors, cisplatin combos (AID 1671457; in the data active = inhibition above about 80%;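 also: cells exposed to compound for four days before readout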); settings: LFS_MB_2R medulloblastoma cells, stronger effect = higher value
# [8] = UWB1.289_BRCA1 ovarian cancer growth, cell-based, BGB or cisplatin combinations (AID 1671459; in the data active = inhibition above about 80%); settings: UWB1.289 BRCA1 ovarian carcinoma, drug combinations, stronger effect = higher value
# [9] = human astrocyte viability loss, single and combined drugs, cytotoxicity control for chromothriptic childhood tumor combination screen, cell-based, BGB or cisplatin IC20 combos (AID 1671460; in the data active = inhibition above about 80%;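 also: cells exposed to compounds for 96 hours before viability readout; 0% = vehicle and 100% = killing control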); settings: Human astrocytes, drug combinations, stronger effect = higher value
# [10] = liver-stage malaria parasite growth inhibition, primary screen, cell-based, HepG2, luciferase luminescence, HepG2 viability (AID 624349; in the data active = parasite load remaining mostly below about 12%, no sharp cut-off; inactive = mostly above about 10%;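 also: 100% = mean of DMSO negative control wells on the same plate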); settings: P. berghei liver stage in HepG2, luciferase luminescence, concentration not given here; parasite load remaining: stronger effect = lower value; viability: measured here: HepG2 viability without parasites
# [11] = molecular target: ATP-dependent translocase ABCB1 (Homo sapiens) (UniProt P08183); assay: MDR1 (ABCB1) efflux transporter inhibition, cell-based (AID 377; in the data active = fluorescence slope change above about 50%); settings: MDR1-expressing cells, fluorescent substrate accumulation slope; stronger effect = higher value; concentration not given here
# ATP-dependent translocase ABCB1 (Homo sapiens), sequence (P08183 whole entry, looked up): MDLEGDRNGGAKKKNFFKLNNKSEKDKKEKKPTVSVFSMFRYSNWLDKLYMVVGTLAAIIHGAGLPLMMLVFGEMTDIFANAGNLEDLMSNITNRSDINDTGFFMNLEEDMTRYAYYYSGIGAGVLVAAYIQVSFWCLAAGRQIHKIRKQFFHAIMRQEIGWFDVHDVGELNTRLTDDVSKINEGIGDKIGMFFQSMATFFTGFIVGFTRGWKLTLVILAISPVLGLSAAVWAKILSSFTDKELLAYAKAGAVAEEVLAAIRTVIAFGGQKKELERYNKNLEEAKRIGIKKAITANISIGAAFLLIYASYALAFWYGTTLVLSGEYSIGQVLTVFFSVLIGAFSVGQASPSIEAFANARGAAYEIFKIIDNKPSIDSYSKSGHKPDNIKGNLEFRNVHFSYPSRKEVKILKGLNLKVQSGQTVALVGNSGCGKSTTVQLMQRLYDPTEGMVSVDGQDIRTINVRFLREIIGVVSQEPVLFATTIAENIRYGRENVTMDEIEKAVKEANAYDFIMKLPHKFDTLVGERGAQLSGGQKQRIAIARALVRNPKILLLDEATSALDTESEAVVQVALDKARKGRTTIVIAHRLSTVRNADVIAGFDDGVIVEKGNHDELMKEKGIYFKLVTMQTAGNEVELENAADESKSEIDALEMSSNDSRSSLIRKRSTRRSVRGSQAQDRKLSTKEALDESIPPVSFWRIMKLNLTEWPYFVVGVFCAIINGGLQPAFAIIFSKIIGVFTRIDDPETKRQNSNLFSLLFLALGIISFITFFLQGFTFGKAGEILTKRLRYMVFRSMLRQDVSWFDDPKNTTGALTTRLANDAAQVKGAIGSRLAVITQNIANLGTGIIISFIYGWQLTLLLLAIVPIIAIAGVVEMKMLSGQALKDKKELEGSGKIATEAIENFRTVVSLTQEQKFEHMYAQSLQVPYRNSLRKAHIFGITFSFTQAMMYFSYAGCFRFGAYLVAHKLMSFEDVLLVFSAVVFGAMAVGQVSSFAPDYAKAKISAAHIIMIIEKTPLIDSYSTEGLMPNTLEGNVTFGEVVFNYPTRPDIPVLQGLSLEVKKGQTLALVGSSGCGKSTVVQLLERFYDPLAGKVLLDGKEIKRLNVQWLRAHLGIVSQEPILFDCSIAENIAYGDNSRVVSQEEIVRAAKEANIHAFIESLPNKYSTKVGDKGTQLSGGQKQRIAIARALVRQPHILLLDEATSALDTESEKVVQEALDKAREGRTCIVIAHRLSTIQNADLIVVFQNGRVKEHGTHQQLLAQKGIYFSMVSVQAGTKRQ
# [12] = modifiers of HSF1 nuclear foci, imaging, Selleck Cancer Library (AID 1347162; in the data active = plate-normalised HSF1 focus index below about 0.46); settings: human cells, at 10 µM; SSMD: measured here: HSF1 foci SSMD mean; cell count: measured here: cell number; plate-normalised HSF1 focus index: stronger effect = lower value
# [13] = test system: Aerobactin synthetase IucA (Klebsiella pneumoniae); assay: IucA aerobactin synthetase inhibitors, biochemical, Tocris library, absorbance (AID 1345561); settings: purified IucA enzyme assay, absorbance (OD) read-out; stronger effect = lower value;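 tested at 8 µM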;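 also: 100% = enzyme without compound and 0% = no enzyme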
# [14] = inhibitors of Cryptococcus chitosan production, flow cytometry, Cibacron Brilliant Red staining (AID 1347148); settings: Cryptococcus neoformans chitosan, stronger effect = lower value; at 99.1 µM unless noted;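 also: compound exposure lasted three days at 37 degrees C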
# [15] = measured here: combination with BGB at IC20, at 0.5 µM
# [16] = measured here: combination with cisplatin at IC20, at 0.5 µM
# [17] = measured here: combo with BGB at IC20, at 0.5 µM
# [18] = measured here: combo with cisplatin at IC20, at 0.5 µM
# [19] = measured here: inhibition with BGB combination, at 0.05 µM
# [20] = measured here: inhibition with cisplatin combination, at 0.05 µM
# [21] = measured here: combination with cisplatin, at 0.5 µM
# [22] = measured here: combination with cisplatin, at 5 µM
# [23] = BGB combination, concentration series, at 5 µM
# [24] = cisplatin combination, concentration series, at 5 µM
# [25] = measured here: combo with BGB IC20, at 0.5 µM
# [26] = measured here: combo with cisplatin IC20, at 0.5 µM
structure (smiles),measurement,setting,value
O=C(C1CCCCC1)N1CC(=O)N2CCc3ccccc3C2C1 (configuration not stated),period change,[1],0.13 h (inactive)
same,outcome,[2],inactive
CC(=O)OCC(CCn1cnc2cnc(N)nc21)COC(C)=O,z-score,[3],-0.315 (inactive)
same,inhibition,[4]; at 0.5 µM,-1.73% (inactive)
same,inhibition,[4]; [15],-9.88%
same,inhibition,[4]; [16],-30.1%
same,inhibition,[5]; at 0.5 µM,-9.43% (inactive)
same,inhibition,[5]; [17],-6.57%
same,inhibition,[5]; [18],-14.8%
same,inhibition,[6]; at 0.5 µM,5.6% (inactive)
same,inhibition,[6]; [19],-6.88%
same,inhibition,[6]; [20],-9.39%
same,inhibition,[7]; at 0.5 µM,-19.1% (inactive)
same,inhibition,[7]; [21],-22.6%
same,inhibition,[7]; [22],-72.7%
same,inhibition,[8]; [23],-1.67%
same,inhibition,[8]; at 0.5 µM,-3.29% (inactive)
same,inhibition,[8]; [24],11.9%
same,inhibition,[9]; at 0.5 µM,8.43% (inactive)
same,inhibition,[9]; [25],10.6%
same,inhibition,[9]; [26],-5.87%
Oc1c(Cl)cc(Cl)c2cccnc12,parasite load remaining,[10],-2.47% (inactive) and 0.685% (inactive)
same,viability,[10],56.8% and 69.6%
same,AC50,[2],11.8 µM (active)
O=C(O)c1cc(=O)c2c(OCC(O)COc3cccc4oc(C(=O)O)cc(=O)c34)cccc2o1,outcome,[2],inactive
CC(C)C(=O)Nc1ccc([N+](=O)[O-])c(C(F)(F)F)c1,fluorescence slope change,[11],60.9% (active)
same,period change,[1],-0.165 h (inactive)
same,outcome,[2],inactive
same,SSMD,[12],1.17
same,cell count,[12],6660
same,plate-normalised HSF1 focus index,[12],1.06 (inactive)
CC(C[N+](C)(C)C)OC(N)=O (configuration not stated),period change,[1],-0.04 h (inactive)
CC12CC3CC(C)(C1)CC(N)(C3)C2,period change,[1],0.205 h (inactive)
same,outcome,[3],inactive
same,remaining activity,[13],87.5% (inactive)
N[C@@H]1CONC1=O,period change,[1],0.11 h (inactive)
same,z-score,[3],-0.138 (inactive)
same,outcome,[2],inactive
NNC(=O)c1ccncc1,fluorescence slope change,[11],55.1% (active)
CN=C(NC#N)NCCSCc1nc[nH]c1C,period change,[1],0.115 h (inactive)
same,remaining activity,[13],118% (inactive)
NCCc1ccc(O)c(O)c1,period change,[1],-0.01 h (inactive)
same,parasite load remaining,[10],36.4% (inactive) and 34.7% (inactive) and 21% (inactive)
same,viability,[10],120% and 74.1% and 206%
CCCCNc1cc(C(=O)O)cc(S(N)(=O)=O)c1Oc1ccccc1,fluorescence slope change,[11],105% (active)
same,period change,[1],0.11 h (inactive)
same,outcome,[2],inactive
same,fold fluorescence,[14],4.08 [at 137.2 µM] (inactive)
CCCc1nc2c(C)cc(-c3nc4ccccc4n3C)cc2n1Cc1ccc(-c2ccccc2C(=O)O)cc1,z-score,[3],-0.492 (inactive)
same,outcome,[2],inactive
CCCc1cc(=O)[nH]c(=S)[nH]1,fluorescence slope change,[11],-6.8% (inactive)
same,outcome,[2],inactive
CC1=NS(=O)(=O)c2cc(Cl)ccc2N1,fluorescence slope change,[11],82.3% (active)
same,period change,[1],0.13 h (inactive)
same,z-score,[3],-0.142 (inactive)
same,remaining activity,[13],104% (inactive)
same,fold fluorescence,[14],4.83 [at 216.8 µM] (inactive)
O=C(O)CCCc1ccccc1,parasite load remaining,[10],61.6% (inactive) and 72.5% (inactive)
same,viability,[10],96.6% and 102%
same,remaining activity,[13],106% (inactive)
same,SSMD,[12],2.46
same,cell count,[12],7000
same,plate-normalised HSF1 focus index,[12],1.14 (inactive)
same,inhibition,[4]; at 0.5 µM,-56.1% (inactive)
same,inhibition,[4]; [15],-54.3%
same,inhibition,[4]; [16],-68.3%
same,inhibition,[5]; at 0.5 µM,-7.96% (inactive)
same,inhibition,[5]; [17],-7.07%
same,inhibition,[5]; [18],-7.42%
same,inhibition,[6]; at 0.5 µM,-4.79% (inactive)
same,inhibition,[6]; [19],-17.3%
same,inhibition,[6]; [20],-13.9%
same,inhibition,[7]; at 0.5 µM,-17.8% (inactive)
same,inhibition,[7]; [21],-17.8%
same,inhibition,[7]; [22],-56.2%
same,inhibition,[8]; [23],3.17%
same,inhibition,[8]; at 0.5 µM,-1.28% (inactive)
same,inhibition,[8]; [24],25.2%
same,inhibition,[9]; at 0.5 µM,2.17% (inactive)
same,inhibition,[9]; [25],-14.8%
same,inhibition,[9]; [26],-0.734%
COc1ccccc1OCCNCC(O)COc1cccc2[nH]c3ccccc3c12 (configuration not stated),parasite load remaining,[10],91.3% (inactive) and 56.7% (inactive) and 56.6% (inactive)
same,z-score,[3],1.06 (inactive)
same,remaining activity,[13],112% (inactive)
CC(COc1ccccc1)N(CCCl)Cc1ccccc1 (configuration not stated),period change,[1],0.03 h (inactive)
same,outcome,[2],inactive
COc1ccc(Cl)cc1C(=O)NCCc1ccc(S(=O)(=O)NC(=O)NC2CCCCC2)cc1,fluorescence slope change,[11],105% (active)
same,period change,[1],0.16 h (inactive)
same,remaining activity,[13],104% (inactive)
same,fold fluorescence,[14],3.32 [at 101.2 µM] (inactive)
CC(=O)CC(c1ccccc1)c1c(O)c2ccccc2oc1=O (configuration not stated),parasite load remaining,[10],43.1% (inactive) and 79.3% (inactive) and 42.7% (inactive)
same,viability,[10],95.3% and 65.5% and 98.1%
COCCOC(=O)C1=C(C)NC(C)=C(C(=O)OC(C)C)C1c1cccc([N+](=O)[O-])c1 (configuration not stated),period change,[1],0.19 h (inactive)
same,z-score,[3],-0.18 (inactive)
same,remaining activity,[13],102% (inactive)
same,fold fluorescence,[14],6.04 [at 119.5 µM] (inactive)
O=c1[nH]cnc2[nH]ncc12,period change,[1],0.19 h (inactive)
same,parasite load remaining,[10],54% (inactive) and 101% (inactive) and 124% (inactive)
same,viability,[10],90.8% and 70.7% and 94.2%
same,outcome,[2],inactive
CC(C)Cc1ccc(C(C)C(=O)O)cc1 (configuration not stated),period change,[1],0.16 h (inactive)
same,outcome,[2],inactive
OC(Cn1cncn1)(Cn1cncn1)c1ccc(F)cc1F,outcome,[2],inactive
CCN(Cc1ccncc1)C(=O)C(CO)c1ccccc1 (configuration not stated),fluorescence slope change,[11],82.5% (active)
same,period change,[1],0.035 h (inactive)
same,remaining activity,[13],104% (inactive)
CS(=O)(=O)OCCCCOS(C)(=O)=O,fluorescence slope change,[11],13.3% (inactive)
same,parasite load remaining,[10],46.8% (inactive) and 102% (inactive) and 58% (inactive)
same,viability,[10],95.5% and 78.8% and 98.1%
same,inhibition,[4]; at 0.5 µM,-52.1% (inactive) and -4.61% (inactive)
same,inhibition,[4]; [15],-29.9% and -15.7%
same,inhibition,[4]; [16],-107% and 11.7%
same,inhibition,[5]; at 0.5 µM,-10.8% (inactive) and -1.12% (inactive)
same,inhibition,[5]; [17],-20.4% and -4.59%
same,inhibition,[5]; [18],-6.85% and 1.19%
same,inhibition,[6]; at 0.5 µM,4.55% (inactive) and 10.4% (inactive)
same,inhibition,[6]; [19],-3.6% and 0.829%
same,inhibition,[6]; [20],24.9% and -0.011%
same,inhibition,[7]; at 0.5 µM,-13.8% (inactive) and 9.5% (inactive)
same,inhibition,[7]; [21],-18.7% and -5.75%
same,inhibition,[7]; [22],-4.43% and 9.74%
same,inhibition,[8]; [23],12% and 6.21%
same,inhibition,[8]; at 0.5 µM,5.87% (inactive) and 9.31% (inactive)
same,inhibition,[8]; [24],-4.07% and 9.32%
same,inhibition,[9]; at 0.5 µM,7.45% (inactive) and 3.61% (inactive)
same,inhibition,[9]; [25],2.2% and 2.78%
same,inhibition,[9]; [26],9.68% and 12.3%

# Source: PubChem BioAssay
